In PubChem BioAssay AID1930 (Vanderbilt High Throughput Screening Facility, 2009):

Biological target: Muscarinic acetylcholine receptor M2 (Homo sapiens) (UniProt P08172)
Assay: hM2 allosteric modulation, ACh fold-shift, selectivity assay for M4 PAM project, cell-based, Gqi5 chimera, calcium (AID 1930)
Settings: hM2/Gqi5 cells; series mostly up to 10 µM; ACh response, % of max: at the top concentration; call rule not given here

Chain of Muscarinic acetylcholine receptor M2 (Homo sapiens) (P08172 whole entry, looked up): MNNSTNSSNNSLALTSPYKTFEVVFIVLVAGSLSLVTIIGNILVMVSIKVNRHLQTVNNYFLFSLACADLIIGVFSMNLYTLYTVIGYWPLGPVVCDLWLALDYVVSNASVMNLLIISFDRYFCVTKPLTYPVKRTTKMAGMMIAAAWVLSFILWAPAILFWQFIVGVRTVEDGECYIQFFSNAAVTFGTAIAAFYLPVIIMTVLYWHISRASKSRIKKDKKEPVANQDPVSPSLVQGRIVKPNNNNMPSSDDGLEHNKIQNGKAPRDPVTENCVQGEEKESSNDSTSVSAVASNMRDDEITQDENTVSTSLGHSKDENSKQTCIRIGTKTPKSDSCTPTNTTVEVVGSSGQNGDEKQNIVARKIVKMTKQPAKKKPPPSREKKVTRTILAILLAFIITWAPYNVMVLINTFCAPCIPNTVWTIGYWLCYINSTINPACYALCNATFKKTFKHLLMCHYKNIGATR

ACh response, % of max, inactive:
COc1ccc(CNC(=O)c2sc3nc(OCc4ccncc4)cc(C)c3c2N)cc1 102
Cc1cc(OCc2ccncc2)nc2sc(C(=O)NCc3cc(F)ccc3F)c(N)c12 95.8
Cc1cc(OCCN2CCOCC2)nc2sc(C(=O)NC(C)(C)C)c(N)c12 96.2
Cc1cc(OCc2ccncc2)nc2sc(C(=O)NCc3cccc(F)c3F)c(N)c12 97.2
